Our source for the outcome and AC50 values is PubChem BioAssay (EPA / NIEHS).

Assay [1] is described as follows: APR_HepG2_CellCycleArrest_1hr: Apredica 1-hour HepG2 Assay for Cell Cycle Arrest (AID 2282666). Conditions: high-content imaging, actives raise or lower the signal. In short, it runs like this: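 HepG2 cells exposed for 1 h to 0.39–200 uM compound (0.5% DMSO). Fixed, Hoechst-stained nuclei imaged by ArrayScan; DNA content quantified by Cell Cycle analysis; bidirectional fit against DMSO.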

Assay [2] is described as follows: ACEA_ER_80hr: ACEA Biosciences xCELLigence Real-Time Cell Analysis on Estrogen Receptor Agonism for Proliferation (AID 2282667; active = hit-call score of the fitted dose curve at least 0.9, where 1 is the maximum). To be noted: T47D proliferation, impedance (xCELLigence), 80 h. Put shortly:
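Estrogen-driven proliferation is captured as electrode impedance in T47D cells 80 h after compound addition. Test articles ran at 8 concentrations, 1:4 dilutions from 100 uM final, in two replicate plates.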

Assay [3] is described as follows: APR_HepG2_MicrotubuleCSK_1hr: Apredica 1-hour HepG2 Assay for Microtubule CSK Stabilty (AID 2282669). Conditions: HepG2 microtubule cytoskeleton imaging, actives raise or lower the signal. Put shortly:
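HepG2 cells exposed 1 h to 0.39–200 uM compound (0.5% DMSO, duplicates), then formaldehyde-fixed, permeabilized and immunostained for alpha-tubulin with Hoechst nuclei. Imaged by ArrayScan high-content analysis; bidirectional fit versus DMSO.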

Assay [4] is described as follows: APR_HepG2_NuclearSize_1hr: Apredica 1-hour HepG2 Assay for Nuclear Size (AID 2282670). Conditions: high-content imaging, actives raise or lower the signal. Put shortly: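 HepG2 cells dosed 1 hr with 0.39–200 uM compound (0.5% DMSO), formaldehyde-fixed, Hoechst 33342-stained and imaged at 20x; nuclear diameter from nuclear stain, fitted bidirectionally against DMSO.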

Assay [5] can be described thus: APR_HepG2_p53Act_1hr: Apredica 1-hour HepG2 Assay for p53 Activation (AID 2282671). Conditions: high-content imaging, actives raise or lower the signal. In short, it runs like this: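 HepG2 cells treated 1 h with compound at 0.39–200 uM (10 concentrations, duplicate) in 0.5% DMSO. Formaldehyde-fixed, permeabilised cells immunostained for p53 with Hoechst 33342; high-content imaging, bidirectional fit versus DMSO.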

A short description of assay [6]: APR_HepG2_P-H2AX_1hr: Apredica 1-hour HepG2 Assay for H2AX Phosphorylation (AID 2282673). Conditions: high-content imaging, actives raise or lower the signal. Put shortly: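 HepG2 dosed 1 hr at 0.39-200 uM (0.5% DMSO final), duplicate. Fixed in 3.7% formaldehyde, Triton permeabilized, immunostained for phospho-histone H2A.x (1:200) with Hoechst 33342; ArrayScan 20x imaging, bidirectional fit vs DMSO.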

Assay [7] is described as follows: APR_HepG2_MitoMass_1hr: Apredica 1-hour HepG2 Assay for Mitochondrial Mass (AID 2282674). To be noted: high-content imaging, actives raise or lower the signal. Put shortly: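 HepG2 cells dosed 1 hr with 0.39-200 uM compound (0.5% DMSO), duplicate wells. Mitochondria stained with 250 nM MitoTracker Red CMXRos for 30 min before formaldehyde fixation, imaged at 20x by ArrayScan; bidirectional fit versus DMSO.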

A short description of assay [8]: APR_HepG2_CellCycleArrest_24hr: Apredica 24-hour HepG2 Assay for Cell Cycle Arrest (AID 2282905).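 Also: cell cycle arrest scored as ratio of 2N to 4N nuclear DNA content.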 To be noted: imaging, actives raise or lower the signal. In short, it runs like this: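 Compounds at 0.39–200 uM (0.5% DMSO) for 24 h, then fixed and Hoechst 33342 stained. Cell-cycle analysis of nuclear DNA content by high-content imaging, fitted bidirectionally versus DMSO.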

Assay [9] can be described thus: APR_HepG2_StressKinase_1hr: Apredica 1-hour HepG2 Assay for Stress Kinase (AID 2282906). To be noted: HepG2 stress kinase (phospho-c-Jun) imaging, actives raise or lower the signal. Put shortly: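 HepG2 cells dosed 0.39-200 uM (0.5% DMSO) for 1 h, then formaldehyde-fixed. Stress kinase read by phospho-c-Jun immunofluorescence using high-content imaging; bidirectional fit vs DMSO.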

Assay [10] in a line: APR_HepG2_NuclearSize_24hr: Apredica 24-hour HepG2 Assay for Nuclear Size (AID 2282907). To be noted: high-content imaging, actives raise or lower the signal. Put shortly: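 HepG2 cells exposed 24 h to compounds at 0.39–200 uM (0.5% DMSO), fixed, Hoechst 33342 stained and imaged at 20x; nuclear diameter measured by automated image analysis, fitted bidirectionally against DMSO controls.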

Assay [11] in a line: APR_HepG2_CellLoss_24hr: Apredica 24-hour HepG2 Assay for Cell Loss (AID 2282908). To be noted: high-content imaging. Put shortly:
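HepG2 cells exposed 24 hr to 0.39–200 uM compound in duplicate at 0.5% v/v final DMSO. Cells fixed in 3.7% formaldehyde and Hoechst 33342-stained. Cell number came from nuclear imaging at 20x. Bidirectional fit versus DMSO.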

Assay [12] is described as follows: APR_HepG2_MicrotubuleCSK_24hr: Apredica 24-hour HepG2 Assay for Microtubule CSK Stabilty (AID 2282909). Conditions: HepG2 microtubule cytoskeleton imaging, actives raise or lower the signal. Put shortly: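 HepG2 cells were treated 24 hr with compound at 0.39–200 uM in duplicate (0.5% DMSO final), then fixed and permeabilized. Alpha-tubulin immunofluorescence was imaged by high-content microscopy, with bidirectional fitting against DMSO and taxol as positive control.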

Assay [13] in a line: APR_HepG2_MitoticArrest_24hr: Apredica 24-hour HepG2 Assay for Mitotic Arrest (AID 2282910). To be noted: high-content imaging, actives raise or lower the signal. Put shortly: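 HepG2 cells, 24 h exposure at 0.39-200 uM (10 concentrations, duplicate, 0.5% DMSO). Fixed, stained for phospho-histone H3 with Hoechst; imaged by high-content microscopy, bidirectional fit versus DMSO.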

The nature of assay [14]: APR_HepG2_MitoMembPot_24hr: Apredica 24-hour HepG2 Assay for Mitochondrial Membrane Potential (AID 2282911). To be noted: imaging, actives raise or lower the signal. In short, it runs like this:
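Mitochondrial dye uptake (MitoTracker Red CMXRos, 250 nM, 30 min pre-fixation) in HepG2 after 24 hr compound exposure, 0.39–200 uM; ArrayScan images at 20x, activity fitted in both directions relative to DMSO.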

Assay [15] can be described thus: APR_HepG2_MitoMass_24hr: Apredica 24-hour HepG2 Assay for Mitochondrial Mass (AID 2282912). To be noted: high-content imaging, actives raise or lower the signal. Put shortly: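 HepG2 cells exposed 24 hr to 0.39–200 uM compound, 0.5% v/v DMSO, in duplicate. Stained before fixation with 250 nM MitoTracker Red CMXRos for 30 min, then imaged at 20x with Hoechst nuclei. Fitted in both directions against DMSO.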

Assay [16] in a line: APR_HepG2_p53Act_24hr: Apredica 24-hour HepG2 Assay for p53 Activation (AID 2282913).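 Also: p53 protein immunofluorescence averaged per cell in HepG2 with Hoechst nuclei.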 Conditions: high-content imaging, actives raise or lower the signal. In short, it runs like this:
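Following 24 hr dosing of HepG2 at 0.39–200 uM, the cells undergo formaldehyde fixation, Triton permeabilization and multiplexed antibody labeling that includes p53 (Cy5). Signal from the imaging is referenced to DMSO solvent controls.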

The nature of assay [17]: APR_HepG2_MitoticArrest_1hr: Apredica 1-hour HepG2 Assay for Mitotic Arrest (AID 2282672). To be noted: high-content imaging, actives raise or lower the signal. In short, it runs like this: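 HepG2 cells exposed 1 hr to compounds at 0.39–200 uM (0.5% v/v DMSO final), then fixed in 3.7% formaldehyde and immunostained for phospho-histone H3 with Hoechst 33342. Mitotic arrest scored by automated fluorescence imaging, fitted bidirectionally versus DMSO.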

The nature of assay [18]: APR_HepG2_MitoMembPot_1hr: Apredica 1-hour HepG2 Assay for Mitochondrial Membrane Potential (AID 2282675). Conditions: imaging, actives raise or lower the signal. In short, it runs like this: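 HepG2 cells dosed 1 hour with 0.39–200 uM compound in duplicate, 0.5% DMSO final. MitoTracker Red CMXRos (250 nM, 30 min) loaded before formaldehyde fixation; fluorescence quantified by high-content imaging, bidirectional fitting versus DMSO.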

Assay [19] in a line: APR_HepG2_CellCycleArrest_72hr: Apredica 72-hour HepG2 Assay for Cell Cycle Arrest (AID 2282914). Conditions: high-content imaging, actives raise or lower the signal. In short, it runs like this:
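Using multiplexed high-content imaging, HepG2 nuclei stained with Hoechst 33342 (2 ug/mL) were analysed for DNA content after fixation and permeabilization. Treatment lasted 72 hr across 0.39–200 uM in duplicate with final DMSO 0.5% v/v; DMSO served as negative control.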

Records with an inconclusive call do not appear. The source made the active and inactive calls. The calls were made as follows, unless noted: active = hit-call score of the fitted dose curve at least 0.9, where 1 is the maximum; inactive = score below 0.9.

On to `COc1ccc(-c2ccccc2)cc1NNC(=O)OC(C)C`, for which the compound was classed as inactive in assay [1], in assay [2], in assay [3], in assay [4], in assay [5] and in assay [6]. The compound was called inactive in [7], in assay [8], in assay [9], in assay [10], in assay [11] and in assay [12]. In addition, the compound was called inactive in assay [13], in assay [14], in assay [15] and in assay [16].

As for `CO/N=C(/C1=NOCCO1)c1ccccc1Oc1ncnc(Oc2ccccc2Cl)c1F`, the compound was classed as inactive in assay [1], in assay [3], in assay [4], in assay [5], in [6] and in assay [7]. In addition, the compound was classed as inactive in assay [8], in assay [9], in assay [10], in [11], in assay [12] and in assay [13]. The call in [15] and in assay [16] was inactive. The results for the AC50 in assay [2] and in assay [14] were 10.5 µM (active) and 0.309 µM (active), respectively.

As to `CNC(=O)N(C)c1nnc(C(C)(C)C)s1`, the result in [1], in assay [2], in assay [3], in assay [5], in assay [17] and in assay [6] was inactive. In addition, the compound was called inactive in assay [7], in [18], in assay [8], in [9], in assay [10] and in assay [11]. The outcome in assay [12], in assay [13], in assay [14], in assay [15], in [16] and in [19] was inactive.

Regarding `N#Cc1c(Cl)cccc1Cl`, the compound was classed as inactive in [1], in [2], in assay [3], in assay [5], in [17] and in [6]. Further, the compound was classed as inactive in assay [7], in assay [8], in assay [9], in [10], in assay [11] and in assay [12]. Further, the compound was called inactive in [13], in assay [14], in [15], in assay [16] and in assay [19].

As to `CCCC(=NOCC)C1=C(O)CC(CC(C)SCC)CC1=O` (stereo not given), the outcome in assay [1], in assay [2], in assay [3], in assay [4], in [5] and in [17] was inactive. Besides, the result in [6], in [7], in assay [8], in [9], in assay [10] and in [11] was inactive. Further, the result in assay [12], in [13], in [14], in assay [15] and in [16] was inactive.

On to `Cc1nc(N(C)C)nc(OC(=O)N(C)C)c1C`, for which the compound was called inactive in assay [1], in assay [2], in assay [3], in assay [6], in [7] and in [8]. Moreover, the result in assay [9], in assay [10], in assay [11], in [12], in assay [13] and in assay [14] was inactive. Further, in [15], the compound was classed as inactive.

Turning to `N#CN=C1SCCN1Cc1ccc(Cl)nc1`, the compound was called inactive in [1], in [2], in assay [3], in assay [5], in assay [6] and in assay [7]. In addition, the compound was called inactive in assay [18], in assay [8], in [9], in assay [10], in [11] and in [12]. Further, the outcome in assay [13], in assay [14], in assay [15] and in assay [16] was inactive.

Take `CCC(C)n1c(=O)[nH]c(C)c(Br)c1=O` (stereo not given): the call in assay [1], in [2], in [3], in assay [5], in assay [6] and in assay [7] was inactive. For the same compound, the compound was classed as inactive in [18], in assay [8], in assay [9], in assay [10], in assay [11] and in assay [12]. Also, the call in assay [13], in assay [14], in assay [15], in [16] and in assay [19] was inactive.
